The panel holds about 83,000 compounds, 20% with a hit somewhere; the sample as a whole holds those more often.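 Activity criterion: percent growth below 10, measured after cells in 96-well plates were exposed to a single compound concentration for 48 hours.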 Unmarked numbers belong to inactive results. Activity calls are given as the source filed them.

The assay concerns HL-60(TB) leukemia. The assay is described as follows: NCI-60 one-dose screen, 48 h (100 = growth as untreated, 0 = no growth, -100 = all killed). The settings on record: 10 µM unless noted.
For the compound `ClC(Cl)c1nc(-c2ccco2)n2nc(-c3ccccc3)cc2n1`, the growth was -24.4% (active).
On to `CC1(C)CC[C@]2(C(=O)N3CCOCC3)CC[C@]3(C)C(=CC[C@@H]4[C@@]5(C)C/C(=C/c6ccccn6)C(=O)C(C)(C)[C@@H]5CC[C@]43C)[C@@H]2C1`, for which the growth was 6.91% (active).
With `COC(=O)c1c(C(=O)OC)c2n(CC(=O)Nc3cccc4cccnc34)c3ccccc3n2c1C(=O)c1ccc(C)cc1`, the growth was 99.2%.
The value for `CCc1cc2c(cc1Cl)nc1c(=O)[nH]c(=O)nc-1n2CCOCC(C)(C)C` was 82%; that for `COc1ccc(NC(=O)Cn2cc(CN3C(=O)c4ccc([N+](=O)[O-])cc4C3=O)nn2)cc1` was 95.1%; that for `CC(=O)Nc1cccc(Nc2nc(N[C@H](C)c3ccccc3)c3ccccc3n2)c1` was 13.6%.
For the compound `NC(N)=Nc1ccc(Oc2cccc(Nc3cccc(C(F)(F)F)c3)c2)cn1`, the growth was -64.4% (active).
With `Cc1ccc(-c2cc3nc(C(Cl)Cl)nc(-c4ccc(S(=O)(=O)N(C)C)cc4)n3n2)cc1` the figure was 74.9%.
With `Cc1ccc(-c2nn(-c3ccccc3)cc2/C=C/C(=O)c2ccc(NC(=O)CCCCCCC(=O)NO)cc2)cc1` the figure was 109%.
The value for `Oc1ccc(CSc2nnc(-c3ccc(Oc4ccccc4)cc3)o2)c2cccnc12` was 19.1%.
Take `COc1cc(NC(=O)Nc2cccc(-c3cc(=O)c4c(OC)c(OC)c(OC)cc4o3)c2)cc(OC)c1OC`: the growth is 45%.
The value for `COc1ccc(-c2nc3cc(Cl)c(Cl)cc3n2CC(=O)N=Nc2c(O)[nH]c3ccc(Br)cc23)cc1` was 80.2%; that for `N=c1c2cc(-c3ccccc3)oc2ncn1/N=C/c1ccccc1` was 58.8%.
The value for `O=C(CN1CCN(c2cc(=O)n(-c3ccccc3)c3ccccc23)CC1)Nc1nc(-c2ccc(Cl)cc2)cs1` was 26.2%.
With `COC(=O)c1ccc(NC2=C/C(=N/S(=O)(=O)c3ccc(C(=O)O)cc3)c3ccccc3C2=O)cc1` the figure was -15.9% (active); with `Cc1sc2nc(NCc3ccccc3Cl)[nH]c(=O)c2c1C`, 75.1%.
Take `CN1C(=O)/C(=C/C=C/c2ccco2)SC1=S`: the growth was 99.6%.
With `COc1ccc(-c2nc(C(Cl)Cl)nc3cc(-c4ccccc4)nn23)cc1` the figure was -7.77% (active); with `Cc1c(Cl)cccc1S(=O)(=O)Nc1ccc2c(c1)C(=O)N(C1CCC(=O)NC1=O)C2=O` (stereo not given), -7.01% (active).
The value for `COc1ccc(-c2cc(-c3ccc(N4CCOCC4)cc3)n3c(n2)nc2ccccc23)cc1OC` was 71%.
With `CN1CCN(Cc2ccc(NC(=O)c3cncc(C#Cc4cnc5ccc(OCC6COC6)nn45)c3)cc2C(F)(F)F)CC1` the figure was -42.8% (active); with `COc1ccc(-c2cnc(NC(=O)CCCCCCNC(=O)C(O)(O)C(F)(F)F)s2)cc1`, 10.5%; with `NC(=O)c1ncn2c(=O)n(CCF)nnc12`, 29.6%.
For `CNC(=O)c1cc(-c2ccc(NS(=O)(=O)c3ccc(C)cc3)cc2)nc2cccnc12`, the growth is 113%.
In the case of `CC(=O)c1cc(C(=O)c2ccc(Br)cc2)n2cc(C)cc(C)c12`, the growth is 83.3%.
